For ten molecules, Percent Effect results are on record in ChEMBL document CHEMBL3988442, “University of Dundee, Small-Polar-MMV Screening Library” (2021).

Design in all cases: scale not given: direction of the effect not stated beside the values
Test [1] deals with Protein translocase subunit SecA (Escherichia coli (strain K12)) (UniProt P10408). The experiment in a line: Assay to Identify E. coli SecA ATPase Inhibitors. The class given is functional. The settings on record: 30 µM.
Test [2] concerns the target T1, Ubiquitin-activating enzyme e1, putative (Leishmania donovani (strain BPK282A1)) (UniProt E9BSI1).
T1 sequence (whole entry): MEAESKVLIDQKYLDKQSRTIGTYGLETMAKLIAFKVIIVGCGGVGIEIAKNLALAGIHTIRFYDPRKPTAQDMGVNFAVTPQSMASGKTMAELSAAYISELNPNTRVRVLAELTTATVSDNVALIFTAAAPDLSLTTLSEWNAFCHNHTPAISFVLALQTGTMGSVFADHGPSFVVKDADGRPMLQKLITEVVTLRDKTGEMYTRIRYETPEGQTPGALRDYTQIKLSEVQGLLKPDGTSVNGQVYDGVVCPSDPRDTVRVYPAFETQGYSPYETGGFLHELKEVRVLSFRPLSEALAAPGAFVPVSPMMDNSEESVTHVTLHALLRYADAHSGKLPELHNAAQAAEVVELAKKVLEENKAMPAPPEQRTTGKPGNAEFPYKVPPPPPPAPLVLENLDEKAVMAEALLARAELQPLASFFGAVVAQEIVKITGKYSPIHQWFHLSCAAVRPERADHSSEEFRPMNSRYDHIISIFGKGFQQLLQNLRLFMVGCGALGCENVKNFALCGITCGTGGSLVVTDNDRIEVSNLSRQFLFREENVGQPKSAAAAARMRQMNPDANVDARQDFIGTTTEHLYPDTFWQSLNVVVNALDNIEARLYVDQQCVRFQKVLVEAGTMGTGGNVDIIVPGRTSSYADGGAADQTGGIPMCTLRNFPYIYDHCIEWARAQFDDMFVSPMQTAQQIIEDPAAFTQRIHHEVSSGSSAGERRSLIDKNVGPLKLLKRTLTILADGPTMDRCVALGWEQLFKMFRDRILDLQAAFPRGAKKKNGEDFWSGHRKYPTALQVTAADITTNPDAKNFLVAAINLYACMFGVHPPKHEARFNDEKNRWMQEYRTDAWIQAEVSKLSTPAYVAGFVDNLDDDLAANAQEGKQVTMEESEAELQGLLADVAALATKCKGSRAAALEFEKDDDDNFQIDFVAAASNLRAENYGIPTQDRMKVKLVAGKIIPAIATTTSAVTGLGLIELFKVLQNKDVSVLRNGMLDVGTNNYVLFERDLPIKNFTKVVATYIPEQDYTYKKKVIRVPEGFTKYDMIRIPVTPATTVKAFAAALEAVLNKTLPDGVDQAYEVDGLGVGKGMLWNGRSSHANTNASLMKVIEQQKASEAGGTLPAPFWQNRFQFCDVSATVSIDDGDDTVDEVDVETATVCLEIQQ
The experiment in a line: Leishmania donovani Ubiquitin Activating Enzyme (LdE1). The settings on record: 30 µM. The class given is functional.

Test [3] has as its target AMP-activated protein kinase, AMPK (Homo sapiens) (UniProt P54646+O43741+P54619+Q9UGJ0+Q9Y478+Q13131+Q9UGI9). Put plainly: AMP-dependent Kinase enzyme assay. An in vitro enzyme assay that detects ADP turnover that is directly proportional to AMPK activity. This uses naive AMPK that is activated during the assay with MK-8722. In kind it is functional. The settings on record: 30 µM.

In test [4] the target is Sialic acid-binding Ig-like lectin 9 (Homo sapiens) (UniProt Q9Y336). Put plainly: Hs-Siglec9 ALPHAscreen SOP 20170721. The settings on record: 10 µM.
Sialic acid-binding Ig-like lectin 9 (Homo sapiens), sequence (Q9Y336 whole entry): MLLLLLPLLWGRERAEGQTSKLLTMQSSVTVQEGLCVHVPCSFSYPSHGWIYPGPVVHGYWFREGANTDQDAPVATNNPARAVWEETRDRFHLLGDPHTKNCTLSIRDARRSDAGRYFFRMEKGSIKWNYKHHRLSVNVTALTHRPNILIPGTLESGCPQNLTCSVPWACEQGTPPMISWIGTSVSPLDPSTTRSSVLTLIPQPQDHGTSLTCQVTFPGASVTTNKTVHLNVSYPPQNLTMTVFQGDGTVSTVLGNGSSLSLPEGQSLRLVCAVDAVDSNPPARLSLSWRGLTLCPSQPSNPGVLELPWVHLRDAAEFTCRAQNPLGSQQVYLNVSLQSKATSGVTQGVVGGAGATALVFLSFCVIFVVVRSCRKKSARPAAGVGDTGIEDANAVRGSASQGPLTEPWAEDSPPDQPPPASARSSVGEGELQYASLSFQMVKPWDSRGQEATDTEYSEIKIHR
The next test deals with Trypanosoma cruzi. The experiment in a line: Trypanosoma cruzi phosphomannomutase and mannose-1-phosphate guanylyltransferase assay. The class given is functional. The settings on record: 10 µM.
The target of test [5] is T2, Arginase-2, mitochondrial (Homo sapiens) (UniProt P78540).
T2 sequence (whole entry): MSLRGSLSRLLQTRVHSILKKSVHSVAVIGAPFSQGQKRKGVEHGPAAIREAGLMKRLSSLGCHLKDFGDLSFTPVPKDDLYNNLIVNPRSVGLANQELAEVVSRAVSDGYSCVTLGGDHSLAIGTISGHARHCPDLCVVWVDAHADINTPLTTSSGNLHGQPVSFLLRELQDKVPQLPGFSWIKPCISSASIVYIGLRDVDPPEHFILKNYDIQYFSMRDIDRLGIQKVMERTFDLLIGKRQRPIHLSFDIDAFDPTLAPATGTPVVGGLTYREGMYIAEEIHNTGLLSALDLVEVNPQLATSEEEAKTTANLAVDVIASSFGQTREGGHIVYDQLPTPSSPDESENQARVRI
The experiment in a line: in vitro enzyme assay to detect the production of urea directly proportional to the activity of Arginase II. Also: in the data most compounds retested in dose-response had high values. The class given is functional. The settings on record: 33.3 µM.

In test [6] the target is T3, Proteasome subunit beta (Trypanosoma cruzi) (UniProt O96673).
T3 sequence (whole entry): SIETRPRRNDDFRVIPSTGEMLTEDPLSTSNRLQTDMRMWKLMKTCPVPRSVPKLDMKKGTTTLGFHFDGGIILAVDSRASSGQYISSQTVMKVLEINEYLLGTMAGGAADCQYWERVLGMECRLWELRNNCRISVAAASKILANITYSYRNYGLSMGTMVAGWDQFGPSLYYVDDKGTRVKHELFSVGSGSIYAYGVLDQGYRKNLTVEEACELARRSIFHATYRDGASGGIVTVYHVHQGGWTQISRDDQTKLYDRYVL
Put plainly: Trypanosoma cruzi proteasome chymotrypsin-like activity (TcProtChymo) assay. Also: in the data most compounds retested in dose-response had high values. The class given is functional. The settings on record: 9.37 µM.

The species entered for a further test is Homo sapiens. The experiment in a line: To identify inhibition of the IFN signalling (Jak-Stat) pathway via expression of an eGFP reporter gene under the control of an IFN-stimulated response element (ISRE) containing MxA promoter. In kind it is functional. The settings on record: 30 µM. (A reporter such as luciferase makes a cellular process visible.)
Test [7] concerns the target T4, Tyrosyl-tRNA synthetase, putative (Trypanosoma cruzi (strain CL Brener)) (UniProt Q4DSP6).
T4 sequence (whole entry): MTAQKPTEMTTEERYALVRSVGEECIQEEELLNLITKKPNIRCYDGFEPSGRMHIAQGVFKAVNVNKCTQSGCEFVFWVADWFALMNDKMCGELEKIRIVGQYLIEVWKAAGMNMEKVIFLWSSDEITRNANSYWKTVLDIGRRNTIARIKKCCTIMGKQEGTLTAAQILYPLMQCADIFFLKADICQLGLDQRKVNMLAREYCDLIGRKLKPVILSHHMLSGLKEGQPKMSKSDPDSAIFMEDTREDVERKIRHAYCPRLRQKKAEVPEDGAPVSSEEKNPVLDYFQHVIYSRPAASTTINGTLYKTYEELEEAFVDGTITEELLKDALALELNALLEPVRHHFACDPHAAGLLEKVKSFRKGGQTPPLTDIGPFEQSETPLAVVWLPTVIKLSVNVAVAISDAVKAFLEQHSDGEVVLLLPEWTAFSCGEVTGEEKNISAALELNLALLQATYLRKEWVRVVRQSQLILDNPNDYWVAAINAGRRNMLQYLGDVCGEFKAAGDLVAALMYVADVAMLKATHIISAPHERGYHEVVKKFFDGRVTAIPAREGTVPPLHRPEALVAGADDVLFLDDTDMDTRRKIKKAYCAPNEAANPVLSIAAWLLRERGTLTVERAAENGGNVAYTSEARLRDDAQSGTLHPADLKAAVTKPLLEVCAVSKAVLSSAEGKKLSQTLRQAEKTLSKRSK
Put plainly: Trypanosoma cruzi tyrosyl tRNA synthetase (TcYRS) _High Tyrosine SOP. Also: in the data most compounds retested in dose-response had high values. The class given is functional. The settings on record: 30 µM.

The target of test [8] is T4, Tyrosyl-tRNA synthetase, putative (Trypanosoma cruzi (strain CL Brener)). The experiment in a line: Trypanosoma cruzi tyrosyl tRNA synthetase (TcYRS) SOP. The class given is functional. The settings on record: 30 µM.
For test [9], the target named is Chromo domain-containing protein 1 (Saccharomyces cerevisiae (strain ATCC 204508 / S288c) (Baker's yeast)) (UniProt P32657). Put plainly: ScCHD-1 Enzyme Inhibition Assay. Also: in the data most compounds retested in dose-response had high values. In kind it is functional. The settings on record: 30 µM.
Chromo domain-containing protein 1 (Saccharomyces cerevisiae (strain ATCC 204508 / S288c) (Baker's yeast)), sequence (P32657 whole entry, the tested form may be a part): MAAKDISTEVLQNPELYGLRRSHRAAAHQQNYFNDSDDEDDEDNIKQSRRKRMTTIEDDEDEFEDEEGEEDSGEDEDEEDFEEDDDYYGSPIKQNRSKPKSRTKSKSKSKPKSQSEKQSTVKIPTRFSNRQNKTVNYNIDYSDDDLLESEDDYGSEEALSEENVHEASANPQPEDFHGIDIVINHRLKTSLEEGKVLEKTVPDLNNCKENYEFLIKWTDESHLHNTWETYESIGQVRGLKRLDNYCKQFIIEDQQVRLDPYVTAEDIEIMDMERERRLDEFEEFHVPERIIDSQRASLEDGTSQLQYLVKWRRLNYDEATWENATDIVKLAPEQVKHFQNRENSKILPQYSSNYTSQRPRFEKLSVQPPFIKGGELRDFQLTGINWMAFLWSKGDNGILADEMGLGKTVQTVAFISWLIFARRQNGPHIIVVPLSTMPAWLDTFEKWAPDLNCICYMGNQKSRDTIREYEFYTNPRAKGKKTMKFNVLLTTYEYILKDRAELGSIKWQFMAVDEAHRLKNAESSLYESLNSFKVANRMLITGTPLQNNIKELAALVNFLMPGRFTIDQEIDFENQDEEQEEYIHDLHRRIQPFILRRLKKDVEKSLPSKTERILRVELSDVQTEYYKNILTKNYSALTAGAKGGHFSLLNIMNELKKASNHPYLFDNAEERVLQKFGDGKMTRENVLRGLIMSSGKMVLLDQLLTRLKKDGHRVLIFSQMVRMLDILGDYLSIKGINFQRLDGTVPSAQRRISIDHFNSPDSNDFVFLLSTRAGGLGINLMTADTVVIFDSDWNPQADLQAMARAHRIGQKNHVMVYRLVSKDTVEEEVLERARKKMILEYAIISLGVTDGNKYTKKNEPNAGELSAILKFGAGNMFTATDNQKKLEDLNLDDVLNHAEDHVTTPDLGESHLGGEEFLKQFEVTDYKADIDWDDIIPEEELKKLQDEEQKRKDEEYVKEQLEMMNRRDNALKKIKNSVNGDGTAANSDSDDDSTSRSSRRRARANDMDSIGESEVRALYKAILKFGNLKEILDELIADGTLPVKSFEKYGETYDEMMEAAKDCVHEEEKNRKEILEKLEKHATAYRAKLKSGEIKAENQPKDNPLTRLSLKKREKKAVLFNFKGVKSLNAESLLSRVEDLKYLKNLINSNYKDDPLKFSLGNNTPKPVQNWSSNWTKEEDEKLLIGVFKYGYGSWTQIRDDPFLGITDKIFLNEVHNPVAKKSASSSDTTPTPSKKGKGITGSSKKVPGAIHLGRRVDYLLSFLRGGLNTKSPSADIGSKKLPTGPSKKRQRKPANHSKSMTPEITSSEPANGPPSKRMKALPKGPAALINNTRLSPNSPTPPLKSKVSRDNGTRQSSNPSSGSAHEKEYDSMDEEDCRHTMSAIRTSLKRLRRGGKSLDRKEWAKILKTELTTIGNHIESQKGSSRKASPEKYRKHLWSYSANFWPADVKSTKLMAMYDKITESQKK

For some assays here: Entries with a potency or affinity are not part of this list.

Protein translocase subunit SecA (Escherichia coli (strain K12)), sequence (P10408 whole entry): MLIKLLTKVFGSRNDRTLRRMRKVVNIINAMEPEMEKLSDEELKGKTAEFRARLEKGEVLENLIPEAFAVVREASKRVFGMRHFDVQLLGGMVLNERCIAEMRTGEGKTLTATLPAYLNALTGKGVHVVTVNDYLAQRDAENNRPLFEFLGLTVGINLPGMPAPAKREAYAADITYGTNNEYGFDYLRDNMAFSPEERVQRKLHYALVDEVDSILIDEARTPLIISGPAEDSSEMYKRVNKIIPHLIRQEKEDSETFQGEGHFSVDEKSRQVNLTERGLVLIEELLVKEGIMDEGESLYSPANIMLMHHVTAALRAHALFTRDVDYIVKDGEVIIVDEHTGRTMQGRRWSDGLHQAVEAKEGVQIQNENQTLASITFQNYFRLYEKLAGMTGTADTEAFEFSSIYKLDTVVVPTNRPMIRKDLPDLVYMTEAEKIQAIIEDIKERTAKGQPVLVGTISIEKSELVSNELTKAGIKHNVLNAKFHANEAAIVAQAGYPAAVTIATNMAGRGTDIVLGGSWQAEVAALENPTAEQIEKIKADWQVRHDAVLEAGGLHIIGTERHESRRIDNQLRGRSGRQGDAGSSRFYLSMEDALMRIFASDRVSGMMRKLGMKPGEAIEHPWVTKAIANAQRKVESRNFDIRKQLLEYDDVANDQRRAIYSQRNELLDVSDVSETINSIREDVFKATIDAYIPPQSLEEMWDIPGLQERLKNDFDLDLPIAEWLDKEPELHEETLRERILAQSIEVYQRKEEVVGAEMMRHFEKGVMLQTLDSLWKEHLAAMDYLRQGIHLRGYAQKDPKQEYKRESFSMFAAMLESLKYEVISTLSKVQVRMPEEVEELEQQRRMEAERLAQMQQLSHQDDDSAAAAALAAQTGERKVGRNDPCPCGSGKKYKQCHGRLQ

Consider `Cc1nc(N2CCN(C(=O)c3ccccc3)CC2)c2c(n1)c(C)nn2C`, for which the Percent Effect in [1] was -0.87%; in [2], 12%; in test [3] it was 3.25%; in test [4] it was 0%; in the test on Trypanosoma cruzi, -0.393%; in test [5], -12.8%. Besides, the Percent Effect in test [6] is 12.9%; in the test filed under Homo sapiens, 25.6%; in [7], 6.35%; in test [8], 10.3%; in test [9], -10.1%.
`Cc1ncsc1-c1nnc(C2CCN(Cc3ccc(F)cc3)CC2)o1`: the Percent Effect in test [1] was -0.551%; in test [2] it was -4.05%; in test [3], 20%; in test [4], -0.16%; in the test with Trypanosoma cruzi, 1.19%; in [5], -0.696%. Moreover, the Percent Effect in test [6] was 1.25%; in the test filed under Homo sapiens, -6.87%; in test [7] it was 0%; in [8] it was -6.49%; in test [9], -19.5%.
`Cc1cccc(NC(=O)CNC(=O)Cn2ncc(Cl)c(Cl)c2=O)c1C`: the Percent Effect in test [1] was -1.81%; in test [2] it was 0%; in test [3], 26%; in test [4], 2.69%; with Trypanosoma cruzi it was -8.4%; in [5], 0%. The Percent Effect in test [6] is 16.6%; in the test filed under Homo sapiens, 23.8%; in test [7], 11.9%; in test [8], -1.22%; in [9], 7.2%.
Turning to `CN(CC(=O)N1CCN(c2ccccc2F)CC1)c1cnccn1`, the Percent Effect in test [1] is -1.13%; in test [2], 16.2%; in test [3] it was -1.85%; in test [4] it was 4.66%; with Trypanosoma cruzi, -0.0929%; in test [5] it was -5.73%. For the same molecule, the Percent Effect in test [6] is 6.82%; in the test filed under Homo sapiens it was 12.1%; in [7], 5.94%; in test [8] it was 15.8%; in test [9], -7.13%.
In the case of `Cc1nc(C)n(CC2CCCN2CCc2cccs2)n1` (stereo not given), the Percent Effect in [1] is -2.28%; in test [2], 15.8%; in [3], 3.79%; in [4], -4.64%; in the test on Trypanosoma cruzi, 7.89%; in [5] it was -2.68%. Also, the Percent Effect in test [6] was 25.4%; in the test listed under Homo sapiens it was 10.2%; in test [7], 13.2%; in test [8], -7.32%; in [9] it was -11.4%.
For `c1ccc(-c2nc(CN3CCCC(Cn4cncn4)C3)no2)cc1` (stereo not given), the Percent Effect is -5.26% in test [1]; -3.8% in [2]; 7.69% in test [3]; -3.34% in [4]; -3.59% with Trypanosoma cruzi; 5.38% in [5]. The Percent Effect was 4.8% in test [6]; 0.0835% in the test listed under Homo sapiens; 2.08% in test [7]; 7.59% in test [8]; -9.44% in test [9].
Turning to `O=C(NCc1csc(Br)c1)c1ccncc1`, the Percent Effect in test [1] was -2.58%; in [2], 19%; in test [3], 5.52%; in test [4], 2.28%; with Trypanosoma cruzi, 0.103%; in test [5], 2.8%. The Percent Effect was 11.3% in [6]; 21.8% in the test listed under Homo sapiens; -1.04% in [7]; 15.2% in [8]; -29.5% in test [9].
As to `CCCNC(=O)c1cc2c([nH]c1=O)CC(c1cccs1)CC2=O` (stereo not given), the Percent Effect in test [1] was 0.191%; in [2], 14.7%; in test [3], 13.3%; in [4], 3.54%; in the test on Trypanosoma cruzi, 3.34%; in test [5] it was -0.88%. The Percent Effect was 7.58% in test [6]; 21% in the test filed under Homo sapiens; -4.23% in [7]; 12.8% in [8]; -7.37% in [9].
As for `CCOCC1CN(C(=O)c2ccncc2)Cc2nn(C)cc21` (stereo not given), the Percent Effect in [1] is 2.34%; in [2] it was 16%; in [3], -4.74%; in test [4] it was 2.25%; with Trypanosoma cruzi, 0.193%; in test [5] it was -51.1%. In addition, the Percent Effect in test [6] is 9.23%; in the test filed under Homo sapiens, -2.51%; in [7] it was 6.25%; in test [8] it was 22.5%; in [9], -3.97%.
Regarding `O=C1[C@H]2CN(Cc3nccs3)C[C@H]2CN1c1ccsc1`, the Percent Effect in test [1] was -6.53%; in [2], 0%; in test [3], 8.27%; in [4] it was -7.06%; with Trypanosoma cruzi, -2.25%; in test [5], 0.319%. Besides, the Percent Effect in [6] is 12.4%; in the test listed under Homo sapiens, -3.04%; in test [7], -1.08%; in [8] it was 2.56%; in [9] it was -0.738%.
